# What was measured:
# Experiment in all cases: DAPPL (digital affinity profiling via proximity ligation, sequencing); 10 mM Tris-HCl pH 7.5, 50 mM NaCl, 1 mM DTT, 4% glycerol, room temperature, 30 min; GST-TFs on glutathione beads, 16-mer random dsDNA library, 0.1% formaldehyde crosslink after washing; high values mean tight binding
# FLI1 = molecular target: T1, FLI1 (Homo sapiens, UniProt Q01543 1-452); details: protein: recombinant; tags: N-terminal GST; dsDNA, one strand shown
# T1 sequence: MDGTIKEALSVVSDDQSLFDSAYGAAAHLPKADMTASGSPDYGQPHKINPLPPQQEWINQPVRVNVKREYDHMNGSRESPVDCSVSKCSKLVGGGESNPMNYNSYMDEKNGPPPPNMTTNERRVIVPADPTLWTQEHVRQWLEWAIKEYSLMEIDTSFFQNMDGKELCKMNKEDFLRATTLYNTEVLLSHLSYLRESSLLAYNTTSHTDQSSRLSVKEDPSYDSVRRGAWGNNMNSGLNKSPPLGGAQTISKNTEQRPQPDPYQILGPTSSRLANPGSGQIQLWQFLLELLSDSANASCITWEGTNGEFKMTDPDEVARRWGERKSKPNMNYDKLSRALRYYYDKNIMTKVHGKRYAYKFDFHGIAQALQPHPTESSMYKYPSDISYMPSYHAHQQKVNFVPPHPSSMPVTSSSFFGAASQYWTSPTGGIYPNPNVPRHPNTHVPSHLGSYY
# How it was run: (§1)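 A tag-only sample was pooled with DNA-barcoded human transcription factors that had been expressed in yeast as GST fusions and captured on glutathione beads. The pools were incubated for 30 min at room temperature with 200 nmole of a random double-stranded 16-mer DNA library in Tris/NaCl/DTT/glycerol buffer, then washed, crosslinked with 0.1% formaldehyde, proximity-ligated (BsaI/T4 ligase, 1 h, 37 °C), PCR-amplified and sequenced on an Illumina NextSeq500. Binding signal is each hexamer's read frequency for a factor divided by its frequency for the tag-only sample.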
# ELK1 = molecular target: T2, ELK1 (Homo sapiens, UniProt P19419 1-428); details: protein: recombinant; tags: N-terminal GST; dsDNA, one strand shown
# T2 sequence: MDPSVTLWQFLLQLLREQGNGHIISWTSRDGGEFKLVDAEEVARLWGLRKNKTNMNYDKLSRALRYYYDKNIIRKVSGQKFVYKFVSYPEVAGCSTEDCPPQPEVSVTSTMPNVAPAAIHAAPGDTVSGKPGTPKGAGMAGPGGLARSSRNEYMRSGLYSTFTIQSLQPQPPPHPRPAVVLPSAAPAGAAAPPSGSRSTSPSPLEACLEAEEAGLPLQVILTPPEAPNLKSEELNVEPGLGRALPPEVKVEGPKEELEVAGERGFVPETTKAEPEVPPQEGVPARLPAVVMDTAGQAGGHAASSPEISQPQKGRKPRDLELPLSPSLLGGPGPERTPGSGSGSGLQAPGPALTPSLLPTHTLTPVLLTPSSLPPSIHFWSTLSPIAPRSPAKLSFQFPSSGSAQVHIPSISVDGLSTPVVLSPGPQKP
# How it was run: as §1
# GABPA = molecular target: T3, GABPA (Homo sapiens, UniProt Q06546 1-454); details: protein: recombinant; tags: N-terminal GST; dsDNA, one strand shown
# T3 sequence: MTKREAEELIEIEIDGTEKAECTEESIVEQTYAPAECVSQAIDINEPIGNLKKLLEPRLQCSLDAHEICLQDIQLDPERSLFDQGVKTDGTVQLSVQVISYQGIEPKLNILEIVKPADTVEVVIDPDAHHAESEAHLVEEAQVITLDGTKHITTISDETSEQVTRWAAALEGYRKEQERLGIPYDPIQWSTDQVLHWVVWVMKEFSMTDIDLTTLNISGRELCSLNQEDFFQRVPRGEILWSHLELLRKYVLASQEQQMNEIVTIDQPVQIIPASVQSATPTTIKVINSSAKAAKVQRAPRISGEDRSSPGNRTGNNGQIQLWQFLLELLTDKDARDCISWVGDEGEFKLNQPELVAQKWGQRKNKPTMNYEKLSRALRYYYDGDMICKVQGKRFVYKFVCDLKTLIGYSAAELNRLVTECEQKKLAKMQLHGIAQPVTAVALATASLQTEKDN
# How it was run: as §1
# ERG = molecular target: T4, ERG (Homo sapiens, UniProt P11308 1-479); details: protein: recombinant; tags: N-terminal GST; dsDNA, one strand shown
# T4 sequence: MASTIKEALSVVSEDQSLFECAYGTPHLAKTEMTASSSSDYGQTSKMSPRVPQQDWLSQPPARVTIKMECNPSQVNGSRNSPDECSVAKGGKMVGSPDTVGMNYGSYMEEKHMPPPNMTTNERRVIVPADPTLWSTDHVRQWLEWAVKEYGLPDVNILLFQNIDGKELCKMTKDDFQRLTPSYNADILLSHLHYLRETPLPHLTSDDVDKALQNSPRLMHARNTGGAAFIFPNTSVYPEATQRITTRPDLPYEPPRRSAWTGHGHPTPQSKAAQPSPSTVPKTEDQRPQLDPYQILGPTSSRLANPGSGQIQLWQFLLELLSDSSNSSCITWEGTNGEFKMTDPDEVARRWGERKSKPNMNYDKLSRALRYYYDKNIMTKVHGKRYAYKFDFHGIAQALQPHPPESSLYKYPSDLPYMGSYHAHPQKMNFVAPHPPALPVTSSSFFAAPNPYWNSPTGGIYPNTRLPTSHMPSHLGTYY
# How it was run: as §1
# ELF1 = ELF1 (Homo sapiens, UniProt P32519 1-619); details: protein: recombinant; tags: N-terminal GST; dsDNA, one strand shown
# Chain of ELF1 (P32519 whole entry): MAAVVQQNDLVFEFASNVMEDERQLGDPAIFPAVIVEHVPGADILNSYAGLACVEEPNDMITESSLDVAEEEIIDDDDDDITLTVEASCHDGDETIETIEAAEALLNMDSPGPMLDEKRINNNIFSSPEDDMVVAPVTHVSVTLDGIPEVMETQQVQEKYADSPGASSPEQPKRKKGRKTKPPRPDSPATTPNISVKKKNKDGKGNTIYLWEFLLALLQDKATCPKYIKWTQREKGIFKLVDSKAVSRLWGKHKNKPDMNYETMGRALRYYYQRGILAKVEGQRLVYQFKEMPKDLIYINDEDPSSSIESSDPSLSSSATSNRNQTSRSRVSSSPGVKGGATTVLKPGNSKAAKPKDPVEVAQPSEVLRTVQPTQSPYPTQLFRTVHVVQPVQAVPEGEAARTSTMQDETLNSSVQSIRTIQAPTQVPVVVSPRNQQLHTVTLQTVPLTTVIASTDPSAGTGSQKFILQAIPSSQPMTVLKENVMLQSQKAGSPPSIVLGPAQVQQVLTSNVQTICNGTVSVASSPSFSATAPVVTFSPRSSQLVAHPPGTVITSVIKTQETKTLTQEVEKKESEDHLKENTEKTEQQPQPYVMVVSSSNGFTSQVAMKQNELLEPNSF
# How it was run: as §1
# EHF = molecular target: T5, EHF (Homo sapiens, UniProt Q9NZC4 1-300); details: protein: recombinant; tags: N-terminal GST; dsDNA, one strand shown
# T5 sequence: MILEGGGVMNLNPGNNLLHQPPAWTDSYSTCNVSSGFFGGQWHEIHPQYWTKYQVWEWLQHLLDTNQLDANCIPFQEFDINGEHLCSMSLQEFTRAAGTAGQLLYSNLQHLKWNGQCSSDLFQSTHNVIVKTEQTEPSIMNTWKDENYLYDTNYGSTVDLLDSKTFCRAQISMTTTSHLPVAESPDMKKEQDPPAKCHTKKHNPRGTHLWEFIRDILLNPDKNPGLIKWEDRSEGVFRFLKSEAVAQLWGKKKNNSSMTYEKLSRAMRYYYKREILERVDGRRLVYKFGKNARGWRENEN
# How it was run: as §1
# SPIB = SPIB (Homo sapiens, UniProt Q01892 1-262); details: protein: recombinant; tags: N-terminal GST; dsDNA, one strand shown
# Chain of SPIB (Q01892 whole entry): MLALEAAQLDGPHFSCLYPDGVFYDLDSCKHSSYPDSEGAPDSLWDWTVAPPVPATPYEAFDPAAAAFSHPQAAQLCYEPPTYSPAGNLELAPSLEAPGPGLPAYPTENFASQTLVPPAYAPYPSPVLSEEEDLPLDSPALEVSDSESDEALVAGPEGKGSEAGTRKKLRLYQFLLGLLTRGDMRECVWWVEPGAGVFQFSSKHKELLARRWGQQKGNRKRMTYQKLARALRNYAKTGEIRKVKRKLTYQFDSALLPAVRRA
# How it was run: as §1
# ELK3 = molecular target: T6, ELK3 (Homo sapiens, UniProt P41970 1-407); details: protein: recombinant; tags: N-terminal GST; dsDNA, one strand shown
# T6 sequence: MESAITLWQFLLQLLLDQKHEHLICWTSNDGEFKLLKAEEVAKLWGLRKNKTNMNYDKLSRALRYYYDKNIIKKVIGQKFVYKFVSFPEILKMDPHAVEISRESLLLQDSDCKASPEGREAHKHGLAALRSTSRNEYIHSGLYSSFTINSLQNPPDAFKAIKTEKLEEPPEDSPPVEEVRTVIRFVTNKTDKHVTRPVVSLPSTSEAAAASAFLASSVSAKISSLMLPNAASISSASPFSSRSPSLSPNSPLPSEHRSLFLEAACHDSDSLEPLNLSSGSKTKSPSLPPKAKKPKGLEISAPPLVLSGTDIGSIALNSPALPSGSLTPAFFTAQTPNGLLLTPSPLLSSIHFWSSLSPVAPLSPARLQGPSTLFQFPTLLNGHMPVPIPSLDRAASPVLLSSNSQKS
# How it was run: as §1
# FEV = molecular target: T7, FEV (Homo sapiens, UniProt Q99581 1-238); details: protein: recombinant; tags: N-terminal GST; dsDNA, one strand shown
# T7 sequence: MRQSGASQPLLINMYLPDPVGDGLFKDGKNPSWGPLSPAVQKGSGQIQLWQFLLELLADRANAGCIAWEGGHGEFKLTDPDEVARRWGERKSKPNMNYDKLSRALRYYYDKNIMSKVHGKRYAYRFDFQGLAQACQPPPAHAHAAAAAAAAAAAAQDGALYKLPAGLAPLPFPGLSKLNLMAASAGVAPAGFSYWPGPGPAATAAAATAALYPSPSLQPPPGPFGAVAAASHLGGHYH
# How it was run: as §1
# ETV5 = ETV5 (Homo sapiens, UniProt P41161 1-510); details: protein: recombinant; tags: N-terminal GST; dsDNA, one strand shown
# Chain of ETV5 (P41161 whole entry): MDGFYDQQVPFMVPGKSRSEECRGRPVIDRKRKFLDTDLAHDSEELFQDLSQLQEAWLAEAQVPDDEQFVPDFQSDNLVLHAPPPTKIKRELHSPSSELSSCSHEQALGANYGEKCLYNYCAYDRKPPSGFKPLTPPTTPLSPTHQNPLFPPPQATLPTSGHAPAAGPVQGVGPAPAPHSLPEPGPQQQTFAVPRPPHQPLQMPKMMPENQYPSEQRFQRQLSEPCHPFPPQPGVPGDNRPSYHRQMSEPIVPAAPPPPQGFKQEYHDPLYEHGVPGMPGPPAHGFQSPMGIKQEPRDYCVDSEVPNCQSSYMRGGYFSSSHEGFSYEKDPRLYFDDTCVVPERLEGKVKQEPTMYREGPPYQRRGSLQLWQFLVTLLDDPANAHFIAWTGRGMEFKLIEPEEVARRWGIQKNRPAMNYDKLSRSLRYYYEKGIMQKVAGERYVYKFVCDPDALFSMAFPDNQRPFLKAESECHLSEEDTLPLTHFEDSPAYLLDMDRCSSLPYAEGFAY
# How it was run: as §1
# HSF1 = HSF1 (Homo sapiens, UniProt Q00613 1-529); details: protein: recombinant; tags: N-terminal GST; chain copies: 3; dsDNA, one strand shown
# Chain of HSF1 (Q00613 whole entry): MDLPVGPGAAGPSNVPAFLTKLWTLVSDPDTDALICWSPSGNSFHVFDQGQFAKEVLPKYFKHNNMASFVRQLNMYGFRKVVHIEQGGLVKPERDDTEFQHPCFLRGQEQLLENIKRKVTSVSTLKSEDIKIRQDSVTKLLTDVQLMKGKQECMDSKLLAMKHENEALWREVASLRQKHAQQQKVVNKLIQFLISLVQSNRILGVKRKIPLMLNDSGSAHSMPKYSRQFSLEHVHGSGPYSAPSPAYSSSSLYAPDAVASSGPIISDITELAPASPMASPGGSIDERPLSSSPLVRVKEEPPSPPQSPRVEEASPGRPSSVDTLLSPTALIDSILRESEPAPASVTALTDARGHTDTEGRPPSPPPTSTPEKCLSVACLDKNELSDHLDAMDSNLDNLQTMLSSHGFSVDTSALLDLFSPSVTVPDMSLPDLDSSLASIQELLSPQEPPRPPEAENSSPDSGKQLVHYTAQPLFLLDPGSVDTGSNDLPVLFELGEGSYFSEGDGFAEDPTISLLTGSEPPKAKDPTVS
# How it was run: as §1
# SPIC = molecular target: T8, SPIC (Homo sapiens, UniProt Q8N5J4 1-248); details: protein: recombinant; tags: N-terminal GST; dsDNA, one strand shown
# T8 sequence: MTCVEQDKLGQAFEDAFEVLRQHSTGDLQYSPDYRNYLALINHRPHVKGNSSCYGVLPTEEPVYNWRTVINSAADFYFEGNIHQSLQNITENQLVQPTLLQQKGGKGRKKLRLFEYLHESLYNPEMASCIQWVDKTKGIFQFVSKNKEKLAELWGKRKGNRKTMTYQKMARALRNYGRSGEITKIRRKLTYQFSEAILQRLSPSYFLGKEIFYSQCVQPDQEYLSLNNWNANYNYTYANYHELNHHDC
# How it was run: as §1
# ELF4 = ELF4 (Homo sapiens, UniProt Q99607 1-663); details: protein: recombinant; tags: N-terminal GST; dsDNA, one strand shown
# Chain of ELF4 (Q99607 whole entry): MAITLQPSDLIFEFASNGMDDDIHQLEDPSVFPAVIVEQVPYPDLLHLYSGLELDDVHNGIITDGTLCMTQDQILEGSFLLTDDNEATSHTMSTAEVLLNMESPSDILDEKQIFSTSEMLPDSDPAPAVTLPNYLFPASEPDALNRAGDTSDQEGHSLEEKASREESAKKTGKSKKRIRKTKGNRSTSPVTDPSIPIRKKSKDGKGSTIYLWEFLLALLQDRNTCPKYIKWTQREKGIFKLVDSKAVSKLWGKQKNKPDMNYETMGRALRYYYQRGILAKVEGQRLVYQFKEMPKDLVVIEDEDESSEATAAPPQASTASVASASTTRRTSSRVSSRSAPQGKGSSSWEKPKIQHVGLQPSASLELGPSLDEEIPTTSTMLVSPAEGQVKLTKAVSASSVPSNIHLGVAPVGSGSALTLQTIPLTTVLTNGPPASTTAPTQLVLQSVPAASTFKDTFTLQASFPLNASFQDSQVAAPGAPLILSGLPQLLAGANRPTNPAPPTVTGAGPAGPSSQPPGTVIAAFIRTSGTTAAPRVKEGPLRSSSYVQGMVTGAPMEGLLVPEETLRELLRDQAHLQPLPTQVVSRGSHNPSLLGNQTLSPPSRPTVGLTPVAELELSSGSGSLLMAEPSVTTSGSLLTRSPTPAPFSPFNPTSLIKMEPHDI
# How it was run: as §1
# ELK4 = molecular target: T9, ELK4 (Homo sapiens, UniProt P28324-2 1-405); details: protein: recombinant; tags: N-terminal GST; dsDNA, one strand shown
# T9 sequence: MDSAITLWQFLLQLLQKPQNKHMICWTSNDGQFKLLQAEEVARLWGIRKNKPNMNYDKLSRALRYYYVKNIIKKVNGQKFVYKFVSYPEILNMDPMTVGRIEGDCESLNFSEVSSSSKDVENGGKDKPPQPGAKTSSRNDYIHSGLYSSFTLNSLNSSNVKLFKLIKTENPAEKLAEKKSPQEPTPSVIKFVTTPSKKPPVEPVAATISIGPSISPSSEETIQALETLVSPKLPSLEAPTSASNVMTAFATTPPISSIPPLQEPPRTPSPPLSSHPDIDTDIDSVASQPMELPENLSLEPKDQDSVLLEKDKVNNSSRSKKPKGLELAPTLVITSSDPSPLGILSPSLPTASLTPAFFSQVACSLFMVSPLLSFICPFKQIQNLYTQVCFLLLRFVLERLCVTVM
# How it was run: as §1
# ETV2 = molecular target: T10, ETV2 (Homo sapiens, UniProt O00321 1-342); details: protein: recombinant; tags: N-terminal GST; dsDNA, one strand shown
# T10 sequence: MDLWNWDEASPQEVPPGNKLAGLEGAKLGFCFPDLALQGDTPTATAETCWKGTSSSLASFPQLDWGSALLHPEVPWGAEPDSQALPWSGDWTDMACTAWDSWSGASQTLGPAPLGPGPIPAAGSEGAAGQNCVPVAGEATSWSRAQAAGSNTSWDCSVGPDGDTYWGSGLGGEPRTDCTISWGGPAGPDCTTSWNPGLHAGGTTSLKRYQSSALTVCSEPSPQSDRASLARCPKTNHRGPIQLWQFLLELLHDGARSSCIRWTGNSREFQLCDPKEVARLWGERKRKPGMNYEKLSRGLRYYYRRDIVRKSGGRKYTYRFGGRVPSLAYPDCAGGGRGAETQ
# How it was run: as §1
# ELF3 = molecular target: T11, ELF3 (Homo sapiens, UniProt P78545 1-371); details: protein: recombinant; tags: N-terminal GST; dsDNA, one strand shown
# T11 sequence: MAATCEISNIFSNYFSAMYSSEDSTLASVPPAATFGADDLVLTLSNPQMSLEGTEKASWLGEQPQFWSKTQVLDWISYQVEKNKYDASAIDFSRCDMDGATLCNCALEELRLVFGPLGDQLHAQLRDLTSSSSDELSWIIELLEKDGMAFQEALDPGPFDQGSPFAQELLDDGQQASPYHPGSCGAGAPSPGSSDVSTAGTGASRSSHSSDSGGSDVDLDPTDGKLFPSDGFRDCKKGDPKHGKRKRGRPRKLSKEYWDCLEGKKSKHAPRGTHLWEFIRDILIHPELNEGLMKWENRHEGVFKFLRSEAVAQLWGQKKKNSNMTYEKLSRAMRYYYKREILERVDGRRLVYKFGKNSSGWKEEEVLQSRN
# How it was run: as §1
# CRX = CRX (Homo sapiens, UniProt O43186 1-299); details: protein: recombinant; tags: N-terminal GST; dsDNA, one strand shown
# Chain of CRX (O43186 whole entry): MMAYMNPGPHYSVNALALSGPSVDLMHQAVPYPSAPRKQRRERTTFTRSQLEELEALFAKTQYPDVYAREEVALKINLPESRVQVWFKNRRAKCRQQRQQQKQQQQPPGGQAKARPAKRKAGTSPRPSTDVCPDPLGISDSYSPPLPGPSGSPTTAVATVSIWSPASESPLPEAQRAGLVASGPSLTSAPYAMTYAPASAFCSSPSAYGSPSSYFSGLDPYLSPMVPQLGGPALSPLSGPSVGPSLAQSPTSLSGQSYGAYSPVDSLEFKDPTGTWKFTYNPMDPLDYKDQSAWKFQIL
# How it was run: as §1
# ETV1 = ETV1 (Homo sapiens, UniProt P50549 1-477); details: protein: recombinant; tags: N-terminal GST; dsDNA, one strand shown
# Chain of ETV1 (P50549 whole entry): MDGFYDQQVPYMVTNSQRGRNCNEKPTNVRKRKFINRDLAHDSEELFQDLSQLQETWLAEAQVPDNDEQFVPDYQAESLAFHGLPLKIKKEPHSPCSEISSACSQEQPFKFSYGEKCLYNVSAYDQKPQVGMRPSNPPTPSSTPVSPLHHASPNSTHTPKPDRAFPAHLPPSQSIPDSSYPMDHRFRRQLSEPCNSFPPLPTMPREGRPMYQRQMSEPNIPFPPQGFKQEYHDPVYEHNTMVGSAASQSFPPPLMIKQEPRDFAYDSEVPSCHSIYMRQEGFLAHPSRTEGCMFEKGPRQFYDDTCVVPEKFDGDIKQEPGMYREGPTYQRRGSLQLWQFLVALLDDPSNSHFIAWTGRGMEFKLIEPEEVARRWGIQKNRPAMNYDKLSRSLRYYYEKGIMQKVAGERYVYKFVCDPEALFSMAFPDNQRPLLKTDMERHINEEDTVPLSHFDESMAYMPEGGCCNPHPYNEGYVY
# How it was run: as §1
sequence,measurement,setting,value
GATATT,binding signal,FLI1,"1.11 fold enrichment (6-mer frequency, TF over GST control)"
same,binding signal,ELK1,"1.17 fold enrichment (6-mer frequency, TF over GST control)"
same,binding signal,GABPA,"1.06 fold enrichment (6-mer frequency, TF over GST control)"
same,binding signal,ERG,"1.12 fold enrichment (6-mer frequency, TF over GST control)"
same,binding signal,ELF1,"1.13 fold enrichment (6-mer frequency, TF over GST control)"
same,binding signal,EHF,"1.12 fold enrichment (6-mer frequency, TF over GST control)"
same,binding signal,SPIB,"1.13 fold enrichment (6-mer frequency, TF over GST control)"
same,binding signal,ELK3,"1 fold enrichment (6-mer frequency, TF over GST control)"
same,binding signal,FEV,"1.04 fold enrichment (6-mer frequency, TF over GST control)"
same,binding signal,ETV5,"1.14 fold enrichment (6-mer frequency, TF over GST control)"
same,binding signal,HSF1,"1.18 fold enrichment (6-mer frequency, TF over GST control)"
same,binding signal,SPIC,"1.12 fold enrichment (6-mer frequency, TF over GST control)"
same,binding signal,ELF4,"1.12 fold enrichment (6-mer frequency, TF over GST control)"
same,binding signal,ELK4,"1.15 fold enrichment (6-mer frequency, TF over GST control)"
same,binding signal,ETV2,"1.24 fold enrichment (6-mer frequency, TF over GST control)"
same,binding signal,ELF3,"1.07 fold enrichment (6-mer frequency, TF over GST control)"
same,binding signal,CRX,"1.31 fold enrichment (6-mer frequency, TF over GST control)"
same,binding signal,ETV1,"1.1 fold enrichment (6-mer frequency, TF over GST control)"
